42 molecules from PubChem BioAssay (NCATS) can be followed below.

For assay [1], the target named is Aldehyde dehydrogenase, mitochondrial (Homo sapiens) (UniProt P05091). Description: qHTS for Inhibitors of the Aldehyde Dehydrogenase Family (ALDH2) Primary screen (AID 2061308). Note: nearly all actives have a fitted effect of over 55% in size. On the technique in general: Quantitative high-throughput screening tests each substance at several concentrations.
Assay [2] concerns the target Retinaldehyde dehydrogenase 3 (Homo sapiens) (UniProt P47895). Description: qHTS for Inhibitors of the Aldehyde Dehydrogenase Family (ALDH1A3) Primary screen (AID 2061315).

SMILES strings stand for the structures. Records with an inconclusive call do not appear. Entries that show only a call come without a potency. Calls of active or inactive are those of the source. Calls come from the whole dose curve; as a rule, active = well fitted curve in the direction sought with a large enough effect; inconclusive = small, poorly fitted or top-dose-only effect, or another doubt; inactive = no such curve, though single readings can be large; an effect the other way counts as inactive or inconclusive.

Take `Cn1c2cc(B(O)O)sc2c2cnn(Cc3ccc(F)cc3F)c(=O)c21`: the Potency result in assay [1] and in assay [2] was “inactive” each time.

Take `CC(Cc1ccccc1)C(=O)Nc1ccc(Cl)cc1C(=O)O` (centres undefined): the Potency entry in assay [1] and in assay [2] was “inactive” in each case.

For `Cc1ccc(OCCn2c(CCNC(=O)c3ccc(Cl)cc3)nc3ccccc32)cc1`, the Potency result in assay [1] and in assay [2] was “inactive” in each case.

For `N#CC1=C(Nc2nc3ccccc3o2)OC2=C(C(=O)CCC2)C1c1[nH]ncc1Cl` (centres undefined), the Potency result in assay [1] and in assay [2] was “inactive” throughout.

Take `Cc1ccc(S(=O)(=O)Nc2cnccc2C(=O)Nc2nc(-c3ccc(C)c(C)c3)cs2)cc1`: the Potency result in assay [1] and in assay [2] was “inactive” throughout.

In the case of `COCC(=O)NCCc1nc2ccccc2n1CCOc1ccc(C)cc1`, the Potency result in assay [1] and in assay [2] was “inactive” throughout.

Turning to `CC(C)c1ccccc1-c1ncc(F)c(NCc2ccc(-c3ccn[nH]3)cc2)n1`, the Potency entry in assay [1] and in assay [2] was “inactive” in each case.

In the case of `O=S(=O)(Nc1ccccc1)c1ccc(NCc2cccc(Cl)c2O)cc1`, the Potency result in assay [1] and in assay [2] was “inactive” each time.

Turning to `O=C1CCCC2=C1C(c1[nH]ncc1Cl)N=C(Nc1nc3ccc(Cl)cc3o1)N2` (centres undefined), the Potency entry in assay [1] and in assay [2] was “inactive” each time.

Regarding `CCOC(=O)c1nnc(N[S+](=O)([O-])c2ccc(NC(=O)Cc3ccc(Cl)c(Cl)c3)cc2)s1`, the Potency entry in assay [1] and in assay [2] was “inactive” throughout.

As for `O=C(O)CNC(=O)CNC(=O)CNC(=O)CSC(=O)c1ccccc1`, the Potency result in assay [1] and in assay [2] was “inactive” each time.

Consider `COc1cccc(C2c3c(ncn(-c4ccccc4OC)c3=N)Oc3ccc4ccccc4c32)c1` (centres undefined), for which the Potency result in assay [1] and in assay [2] was “inactive” throughout.

Consider `COc1cc(OC)c2c(c1)OC(=O)CC2c1ccc2c(c1)OCO2` (centres undefined), for which the Potency result in assay [1] and in assay [2] was “inactive” each time.

Consider `NC[C@@H](O)c1ccc(O)c(O)c1`, for which the Potency entry in assay [1] and in assay [2] was “inactive” throughout.

As for `O=C(Nc1ccc(-c2cccnc2)nc1)c1cccs1`, the Potency entry in assay [1] and in assay [2] was “inactive” in each case.

For `C=C(C(=O)O)[C@@H]1CC[C@@]2(C)CC[C@H](O)[C@@]2(C(C)=O)C1`, the Potency entry in assay [1] and in assay [2] was “inactive” throughout.

With `O=S(=O)(Nc1nccs1)c1ccc(NCc2cccc(Cl)c2Cl)cc1`, the Potency entry in assay [1] and in assay [2] was “inactive” each time.

In the case of `COc1c(NS(=O)(=O)c2ccc(C)cc2)cccc1C(=O)Nc1nc(-c2ccccc2)cs1`, the Potency entry in assay [1] and in assay [2] was “inactive” in each case.

As to `Cc1ccc(OCCn2c(CCNC(=O)c3ccccn3)nc3ccccc32)cc1`, the Potency entry in assay [1] and in assay [2] was “inactive” each time.

Consider `Nc1nc(N)c2c(OCC3CCN(Cc4ccccc4F)CC3)cccc2n1`, for which the Potency result in assay [1] and in assay [2] was “inactive” in each case.

Turning to `COc1ccc(N2C[C@]34C=C[C@H](O3)C(C(=O)O)C4C2=O)cc1` (some centres undefined), the Potency entry in assay [1] and in assay [2] was “inactive” each time.

Consider `COc1ccc2c(c1)Oc1ncn(CCN3CCOCC3)c(=N)c1C2c1ccc(OC)c(OC)c1` (centres undefined), for which the Potency result in assay [1] and in assay [2] was “inactive” throughout.

Regarding `CC(=O)Nc1nc(-c2ccc3c(c2)CCN3C(=O)c2ccccc2C)c(C)s1`, the Potency result in assay [1] and in assay [2] was “inactive” each time.

`CC(C)(C)c1cccc(NC(=O)Nc2nnc(-c3ccncc3)s2)c1`: the Potency entry in assay [1] and in assay [2] was “inactive” in each case.

`Cc1ccc(CSc2nnc(-c3cccc4ccccc34)o2)cc1`: the Potency entry in assay [1] and in assay [2] was “inactive” each time.

As for `CC(=O)C1CCN(c2ncc(-c3ccc4c(c3)OCCCO4)s2)CC1`, the Potency entry in assay [1] and in assay [2] was “inactive” throughout.

Take `COc1ccc2c(c1)Oc1nc(-c3ccc(C)cc3)nc(SCC(=O)Nc3cccc(C(=O)O)c3)c1C2`: the Potency entry in assay [1] and in assay [2] was “inactive” throughout.

Regarding `COc1ccc(OC)c(C2=Nn3c(nnc3-c3cccc(OC)c3OC)SC2)c1`, the Potency result in assay [1] and in assay [2] was “inactive” throughout.

Take `CCOC(=O)c1cccc(-n2cnc(/C=C3\NC(=O)N(CC(=O)OC(C)(C)C)C3=O)c2)c1`: the Potency entry in assay [1] and in assay [2] was “inactive” in each case.

As for `O=C(CSc1nc2ccccc2[nH]1)N1CCOCC1`, the Potency result in assay [1] and in assay [2] was “inactive” each time.

Consider `C=CCNc1oc(-c2ccc(-c3ccccc3)cc2)nc1C#N`, for which the Potency result in assay [1] and in assay [2] was “inactive” throughout.

Regarding `CC(C)c1nc(Nc2nc3ccccc3o2)nc2c1CCCC2`, the Potency entry in assay [1] and in assay [2] was “inactive” in each case.

Take `Fc1cc(Nc2nc(-c3ccncc3)nc3ccccc23)ccc1-n1cncn1`: the Potency result in assay [1] and in assay [2] was “inactive” in each case.

As to `COc1cccc(-c2ccc3ncnc(NCc4cccc(F)c4)c3c2)c1`, the Potency entry in assay [1] and in assay [2] was “inactive” in each case.

In the case of `NC(=O)C1CCN(c2nc(-c3cccs3)cs2)CC1`, the Potency result in assay [1] and in assay [2] was “inactive” each time.

As for `Cc1csc(CNc2ncnc3ccc(-c4ccc5c(c4)OCO5)cc23)c1`, the Potency entry in assay [1] and in assay [2] was “inactive” each time.

For the molecule `N#Cc1nc(-c2cccc3ccccc23)oc1NCC#CCOC(=O)c1cccs1`, the Potency entry in assay [1] and in assay [2] was “inactive” each time.

Take `CC1OC2O[C@H]3[C@@H](OCC(O)[C@H]3O)OC(=O)C34CCC(C)(C)CC3C3=CCC5C6(C)CC(O)C(OC7OC(CO)C(O)C(O)C7O[C@@H]7OC[C@H](OC(=O)CC(C)(O)CC(=O)OC1C(OC1OCC(O)C(O)C1O)C2O)[C@@H](O)[C@H]7O)C(C)(CO)C6CCC5(C)C3(C)CC4` (some centres undefined): the Potency entry in assay [1] and in assay [2] was “inactive” in each case.

Consider `Cc1cc(N[S+](=O)([O-])c2ccc(NC(=O)Cc3nc4ccc(Cl)cc4[nH]3)cc2)no1`, for which the Potency result in assay [1] and in assay [2] was “inactive” throughout.

Consider `Fc1ccc(Nc2cc(-c3ccccc3)nc(-c3ccncc3)n2)cc1F`, for which the Potency entry in assay [1] and in assay [2] was “inactive” in each case.

For the molecule `COc1cccc(NS(=O)(=O)c2ccc3c(c2)CCC(=O)N3)c1`, the Potency entry in assay [1] and in assay [2] was “inactive” each time.

Consider `COC(=O)c1ccc(Nc2nc(-c3ccncc3)nc3ccccc23)cc1OC`, for which the Potency entry in assay [1] and in assay [2] was “inactive” each time.
